Whole data set: some 110,000 compounds, median “z-score” near -0.1, cut for the highest 2% near 2. Only a selection was taken, and the highest values are over-represented in it overall. Active and inactive are the calls of the source.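 The calls were made as follows: active = z-score in the third read window above 3 or below -3; inactive = the rest.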
target: Metabotropic glutamate receptor 8 (Rattus norvegicus) (UniProt P70579); test: rat mGluR8 modulators via GIRK flux, primary screen, cell-based, thallium flux, HTS (AID 488969); conditions: HEK293 rat mGluR8, GIRK (G protein-gated inwardly rectifying potassium channel) thallium flux, FluoZin2; at 10 µM; stronger effect = higher value; submaximal glutamate (EC20) added with thallium
Sequence (P70579 whole entry, looked up): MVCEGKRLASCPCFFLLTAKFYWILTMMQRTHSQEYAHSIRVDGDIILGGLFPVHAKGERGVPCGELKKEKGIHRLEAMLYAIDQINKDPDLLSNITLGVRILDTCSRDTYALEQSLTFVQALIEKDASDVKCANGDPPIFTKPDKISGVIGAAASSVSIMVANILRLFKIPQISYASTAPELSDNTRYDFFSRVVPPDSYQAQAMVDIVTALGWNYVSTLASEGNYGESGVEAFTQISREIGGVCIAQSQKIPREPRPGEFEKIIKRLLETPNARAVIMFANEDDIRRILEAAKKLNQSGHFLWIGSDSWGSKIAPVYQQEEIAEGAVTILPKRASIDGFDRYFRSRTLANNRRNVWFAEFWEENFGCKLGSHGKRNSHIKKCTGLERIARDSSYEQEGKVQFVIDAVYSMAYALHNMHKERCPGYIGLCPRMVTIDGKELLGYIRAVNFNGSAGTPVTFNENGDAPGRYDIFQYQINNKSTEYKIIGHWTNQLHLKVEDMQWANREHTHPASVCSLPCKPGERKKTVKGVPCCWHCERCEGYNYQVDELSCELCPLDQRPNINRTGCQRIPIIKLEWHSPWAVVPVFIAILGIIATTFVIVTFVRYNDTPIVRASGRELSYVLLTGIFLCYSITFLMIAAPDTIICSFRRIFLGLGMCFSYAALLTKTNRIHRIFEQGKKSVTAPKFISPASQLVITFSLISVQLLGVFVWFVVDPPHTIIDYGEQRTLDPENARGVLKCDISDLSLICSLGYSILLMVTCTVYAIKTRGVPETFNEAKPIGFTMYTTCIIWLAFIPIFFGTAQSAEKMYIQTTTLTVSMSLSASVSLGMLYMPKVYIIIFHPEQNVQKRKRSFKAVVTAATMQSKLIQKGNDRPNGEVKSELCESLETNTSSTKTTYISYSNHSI

Row | SMILES | z-score
1 | O=C(CCN1C(=O)c2ccccc2C1=O)Nc1sc2c(c1C(=O)NCC1CCCO1)CCC2 (stereo not drawn) | -0.294
2 | O=C(O)C1CCCCC1C(=O)Nc1cc(Cl)ccc1Cl (stereo not drawn) | 2.08
3 | O=C(Nc1ccc(Cl)cc1)N1CCCN(Cc2ccccc2F)C1 | -0.218
4 | Cn1c(C23CC4CC(CC(C4)C2)C3)n[nH]c1=S | 0.216
5 | CCOC(=O)c1ccc(Nc2ncnc3ccc(C)cc23)cc1 | -0.372
6 | CC(C)=CC[N+]1(C)CCCCC1 | 1.14
7 | COc1ccccc1NC(=O)Cc1nn(C)c(=O)c2ccccc12 | -0.677
8 | CC(=O)c1ccc(N2CCN(C(=S)Nc3cccc(Cl)c3)CC2)cc1 | -0.152
9 | O=C(COc1ccc(Br)cc1Br)NC(=S)N1CCCc2ccccc21 | 4.66 (active)
10 | S=C(Nc1ccccc1)Nc1nc2ccccc2n1CCOc1ccc(Br)cc1 | 1.24
11 | CC1(c2ccccc2)CC(C)(C)N(C(=O)CSc2nnc(N)s2)c2ccccc21 (stereo not drawn) | -0.521
12 | CCOC(=O)C(C)(C)Sc1nc2c(cnn2-c2ccc(Cl)cc2)c(=O)[nH]1 | -0.781
13 | COc1ccccc1NC(=O)CSc1nnc(-c2ccccn2)n1Cc1ccco1 | -1.55
14 | FC(F)(F)c1cnc2c(c1)Nc1ccccc1S2 | 0.635
15 | COCC(C)NC(=O)c1ccccc1OC(C)=O (stereo not drawn) | -0.44
16 | O=C(NC(=S)NC1CC1)c1cccnc1 | 0.798
17 | COCCN(C(=O)COc1ccccc1)c1nnc(-c2cccnc2)s1 | -0.132
18 | CC(C)c1ccccc1NC(=S)NN(Cc1ccccc1)c1ccccc1 | -0.164
19 | CCOc1ccc2c(c1)n(CO)c(=S)n2CO | 0.0706
20 | O=C(c1ccc2c(=O)n(Cc3ccco3)c(=S)[nH]c2c1)N1CCN(Cc2ccccc2)CC1 | 0.611
21 | O=C(NC(=S)Nc1nc2ccccc2s1)c1ccco1 | 8.72 (active)
22 | Cc1ccc(-c2c(C)sc(NC(=O)C3C4CCC(O4)C3C(=O)O)c2C(=O)OC(C)C)cc1 (stereo not drawn) | 4.99 (active)
23 | Cn1cc(-c2nc3ccccc3[nH]2)c2ccccc21 | -1.41

Row | SMILES | z-score
24 | Cn1c(C(=O)NCCCN2CCN(c3ccccc3F)CC2)cc2c(=O)n(C)c3ccccc3c21 | 2.46
25 | CCSc1nnc(NC(=O)[C@@H](NC(=O)c2ccccc2)C(C)C)s1 | -0.168
26 | O=C(NC(=S)Nc1ccc(N2CCOCC2)cc1)c1ccco1 | 3.46 (active)
27 | COc1cc(/C=N/NC(=O)CCn2nnc3ccccc32)ccc1O | -0.659
28 | Cn1c(SCc2nnc(-c3ccc(F)cc3)o2)nnc1C1COc2ccccc2O1 (stereo not drawn) | -0.382
29 | CCSc1nnc(NC(=O)C(C)Sc2nc3ccccc3[nH]2)s1 (stereo not drawn) | 1.73
30 | CC(C)(C)NC(=O)CN1CCC(O)(c2ccccc2)CC1 | -0.263
31 | COc1ccc(C(=O)N2N=C(c3cccc(OC)c3)CC2(O)C(F)(F)F)cc1 (stereo not drawn) | 0.326
32 | O=C1CC(N2CCN(c3nc4ccccc4s3)CC2)C(=O)N1c1cccc(F)c1 (stereo not drawn) | -0.276
33 | O=C(O)COCCN1CCN(C(c2ccccc2)c2ccc(Cl)cc2)CC1 (stereo not drawn) | 0.16
34 | CS(=O)(=O)c1ccc(Cl)c(S(=O)(=O)NCc2ccccc2)c1 | 0.117
35 | COc1ccc(NC(=O)CSc2ccc(-c3ccccn3)nn2)cc1OC | -0.397
36 | O=C(Nc1nnc(-c2ccccc2Cl)o1)c1ccc(S(=O)(=O)N2CCCCCC2)cc1 | 13.1 (active)
37 | CCC(=O)NCCn1c(C)cc2ccccc21 | 0.729
38 | CCOc1ccc(NC(=O)CSc2nccn2C)cc1 | -0.0963
39 | Cc1cc(C(=O)CSc2nnc(-c3cccnc3)n2-c2ccccc2)c(C)n1CC1CCCO1 (stereo not drawn) | -0.185
40 | S=c1[nH]cc(-c2ccccc2)n1-c1cccc(Cl)c1 | 2.94
41 | CCOC(=O)N1CCN(C(=O)CSCC(=O)Nc2nc(-c3ccc4c(c3)OCO4)cs2)CC1 | -0.296
42 | CCOC(=O)Cn1c(=N)n(Cc2ccccc2)c2ccccc21 | 0.46
43 | Cc1csc(NC(=O)C(Cc2ccccc2)n2cccc2)n1 (stereo not drawn) | 5.2 (active)
44 | CS(=O)(=O)N(CC(=O)NCc1ccncc1)c1ccc(Cl)c(Cl)c1 | -0.214
45 | O=C(Nc1ccccc1N1CCCCC1)c1cccs1 | 0.223
46 | CCOc1cccc(C(=O)Nc2cccc(-c3nnc(-c4ccc(C)cc4)o3)c2)c1 | 0.689

Row | SMILES | z-score
47 | O=C(NC1CCCCCC1)C1C2C=CC3(CN(Cc4cccnc4)C(=O)C13)O2 (stereo not drawn) | 0.211
48 | Cc1cc(N2CCOCC2)n2nc(C)c(-c3ccccc3)c2n1 | 4.01 (active)
49 | O=c1cc(O)nc(SCc2ccccc2)n1-c1ccc(F)cc1 | -0.305
50 | Cc1cc(C(=O)COC(=O)Cc2n[nH]c(=O)c3ccccc23)c(C)n1-c1cccc(C(F)(F)F)c1 | -1.01
51 | Cc1cccc(C(=O)NC(=S)NNC(=O)c2cccs2)c1 | 5.42 (active)
52 | CC1(C)CC(=O)c2c(nn(-c3ccccc3)c2N)C1 | -0.372
53 | O=C(/C=C/c1ccc(OCc2ccccc2)c(OCc2ccccc2)c1)c1cccnc1 | 0.691
54 | CCS/C(N)=N/N=C/c1cc(C)ccc1O | -0.389
55 | C=CCOn1c(=O)c(-c2cccs2)[n+]([O-])c2ccccc21 | 3.49 (active)
56 | C/C(N)=C(/C#N)C(=O)CSc1nc2ccccc2c(=O)n1-c1ccc(C)c(Cl)c1 | -0.275
57 | Cc1ccc(-c2nnn(CC(=O)NC3CC4CCC3C4)n2)cc1 (stereo not drawn) | 5.1 (active)
58 | COc1ccc(Cl)cc1C(=O)CSc1nnnn1C1CCCC1 | 7.32 (active)
59 | CCOc1ccc(C2=NNC(c3cccs3)=Nc3ccc(OCC)cc32)cc1 | -0.166
60 | Nc1nc2n(n1)C(c1ccco1)CC(c1ccc(F)cc1)N2 (stereo not drawn) | 0.268
61 | CC(=O)c1c(C)[nH]c(C(=O)COC(=O)CNS(=O)(=O)c2ccccc2)c1C | -0.187
62 | CC1(c2ccccc2)CC(C)(C)N2C(=O)C3(C(C#N)=C(N)Oc4cc(O)ccc43)c3cccc1c32 (stereo not drawn) | -0.217
63 | COC(=O)C(C)Sc1nnc(-c2ccncc2)o1 (stereo not drawn) | -0.297
64 | CCOc1ccc(N2C(=O)CC(SC(=NC)Nc3cccc(F)c3)C2=O)cc1 (stereo not drawn) | -0.588
65 | CC1CCN(CC(O)COC2CCC(C(C)(C)C)CC2)CC1 (stereo not drawn) | 4.18 (active)
66 | COc1ccc(/C=N\NC(=S)SCN2C(=O)C3CCC(C)(C2=O)C3(C)C)cc1 (stereo not drawn) | 9.12 (active)
67 | COc1ccccc1NC(=O)c1ccc(S(=O)(=O)N2CCOCC2)cc1 | 0.986
68 | Cc1ccc(Oc2ncnc3sccc23)cc1 | 0.102
69 | COc1ccc(N=Cc2cc3c(cc2O)OC(N)=C(C#N)C3c2ccccc2)cc1 (stereo not drawn) | -1.18

Row | SMILES | z-score
70 | CC1(C)CN=C(N2CCN(c3ncnc4sc5c(c34)CCCC5)CC2)S1 | 5.02 (active)
71 | Cc1nc(CN2CCOCC2)cc(=O)[nH]1 | 0.197
72 | CCOC(=O)c1nc2cc3n(c(C)c-2c1C)C(C)C(C)=C3C (stereo not drawn) | -0.0669
73 | COc1ccc(OC)c(NC(=O)Nc2ccc(Cl)cc2)c1 | 0.245
74 | CCOc1ccccc1NC(=O)CN(C)S(=O)(=O)c1cccc2nsnc12 | -0.173
75 | O=C(c1cc2ccccc2c(=O)o1)N1CCCC1 | 0.79
76 | N#Cc1cccc(Oc2ccc(-c3cnc4ccccc4n3)cc2)c1C#N | 0.258
77 | CCOC(=O)Nc1ccc([N+](=O)[O-])cc1C | 0.0184
78 | CC(C)C(=O)Nc1nc2c(ncn2C2CC(O)C(CO)O2)c(=O)[nH]1 (stereo not drawn) | -0.334
79 | CS(=O)(=O)Nc1ccccc1Oc1ccccc1 | 0.607
80 | CCCCSc1nnc(-c2cc3c(C(F)(F)F)nn(C)c3s2)n1C | -0.355
81 | CCOCCN1CCN(c2c(CC)c(C)nc3cc(-c4cc(OC)cc(OC)c4)nn23)CC1 | -0.938
82 | Cc1nc2nc(-c3ccco3)[nH]n2c(=O)c1Cc1ccccc1 | -1.16
83 | Cc1ccccc1NC(=S)NC(=O)c1cncc(Br)c1 | 6.92 (active)
84 | Fc1c(F)c(F)c(N=Cc2ccc3ncccc3c2)c(F)c1F | 0.201
85 | CC12CCC(C(=O)N(CC(O)CN3CCCCC3)C1=O)C2(C)C (stereo not drawn) | 0.169
86 | Cn1c(-c2ccc(C(C)(C)C)cc2)n[nH]c1=S | 1.92
87 | Cc1nccn1CCc1nc(N)nc(N)n1 | 7.57 (active)
88 | CCOC(=O)C1=NN(C(=O)c2ccco2)C2(CC2)C1 | -0.239
89 | C(=N\c1nccs1)/c1c[nH]c2ccccc12 | -0.861
90 | Cc1ccc2c(c1)NC(=O)CC(c1ccccc1)=N2 | 8.23 (active)
91 | Cc1nc2sccn2c(=O)c1Br | 0.0767
92 | COc1ccc(OCc2ccc(C(=O)NN)cc2)cc1 | 0.222

Row | SMILES | z-score
93 | O=S(Cc1ccc(Br)cc1)Cc1nnc(SCc2c(Cl)cccc2Cl)n1-c1ccccc1 (stereo not drawn) | 0.0461
94 | Cc1nnc(SCc2ccc(F)cc2Cl)s1 | -0.295
95 | COC(=O)c1cccc(NC(=O)NC23CC4CC(CC(C4)C2)C3)c1 | -0.16
96 | O=c1c2c(nc3c(-c4cccc5ccccc45)c[nH]n13)CCC2 | -0.52
97 | CCOC(=O)CNC(=O)CSc1nc2ncc(Br)cc2[nH]1 | 0.941
98 | Cc1nn(CC(=O)Nc2ccc(Cl)c(S(=O)(=O)N(C)C)c2)c(C)c1[N+](=O)[O-] | 4.55 (active)
99 | Cc1cccc(NC(=S)NNC(=O)c2csc(C(C)C)c2)c1 | 8.28 (active)
100 | COc1ccc(C(=O)C(CCCCC(CN(C)C)C(=O)c2ccc(OC)cc2)CN(C)C)cc1 (stereo not drawn) | -0.494
101 | CCN(CC)S(=O)(=O)c1ccc(N=Nc2c(C)[nH]n(C(N)=S)c2=O)cc1 | 0.608
102 | CCn1c(-c2csc3c2CCC(C)C3)n[nH]c1=S (stereo not drawn) | 1.49
103 | COC(=O)c1c(NS(=O)(=O)c2ccc3ccccc3c2)sc2c1CCCC2 | 0.384
104 | CCN(CC)c1ccc(C(=O)N/N=C(\C)c2ccc(OC)c(OC)c2)cc1 | 0.585
105 | Brc1ccccc1-c1nnc2sc(Cc3ccccc3)nn12 | -2.32
106 | CCCc1ncc(C(O)c2cccc3ccccc23)n1C (stereo not drawn) | 0.327
107 | OC(CN=c1sc2ccccc2n1CC(O)COc1ccccc1)COc1ccccc1 (stereo not drawn) | 0.0732
108 | CCCCc1ccc(S(=O)(=O)NCCc2ccncc2)cc1 | 0.298
109 | CCOC(=O)/C(C#N)=C/C1=C(N2CCCC2)CC(C)(C)OC1 | 2.75
110 | CC(C)N1CCC(=NNc2ccc(S(=O)(=O)N3CCOCC3)cc2[N+](=O)[O-])CC1 | 0.0912
111 | COc1ccc(Cl)c(N2CCN(CCCNC(=O)Nc3ccc(C)cc3)CC2)c1 | 2.3
112 | Cc1ccc(C2CC2C(=O)NN)cc1 (stereo not drawn) | -0.033
113 | Cc1nnc(NC(=O)CCSc2ccccc2)s1 | 2.67

From PubChem BioAssay AID488969 (Vanderbilt High Throughput Screening Facility, 2010)
